# Inconclusive results are not listed. Active and inactive are the calls of the source. Unless noted, how the calls were made is not given here.
# What was measured:
# [1] = Immunotoxin (HA22) sensitization/mitigation study. Vehicle arm (PBS) (AID 1159510); further: potency means the concentration at half of the fitted maximal effect
# [2] = Immunotoxin (SS1P) sensitization/mitigation study. Vehicle arm (DMEM) (AID 1159513); further: potency means the concentration at half of the fitted maximal effect
# [3] = High-throughput drug toxicity screening in the BPDCN cell line Gen2.2 (AID 1224824); conditions: Gen2.2 BPDCN cells; at 45.8 µM (top of the series);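 further: cells exposed to compounds for 48 h before reading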
# Method in brief: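 Gen2.2, 500 cells/well, phenol red-free RPMI/10% FBS/Pen-Strep; 48 h cpd, 37 °C/5% CO2; CTG lum, 15 min RT. Norm: DMSO = 100%, bortezomib 9.2 uM final = 0%.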
# [4] = High-throughput drug toxicity screening in the BPDCN cell line Cal-1 (AID 1224825); conditions: Cal-1 BPDCN cell viability, qHTS; at 45.8 µM (top of the series)
# Method in brief: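 Cal-1 cells, 500 per well in phenol-red-free RPMI with 10% FBS, exposed to compounds for 48 hours at 37C, 5% CO2. Viability read by CellTiter-Glo luminescence; percent activity normalized to DMSO (100%) and 9.2 uM bortezomib final (0%).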
# [5] = qHTS assay for measurement of the activity of small molecule inhibitors on Zika virus induced Caspase-3 activity in human iPSC derived neural progenitor cells (hNPCs) (AID 1224857; active means well fitted curve in the direction sought with a large enough effect; an effect the other way counts as inactive or inconclusive; further: % of control where 0% means no effect; nearly all actives have a fitted effect of over 65% in size)
# Method in brief: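 In medium with heparin 2 ug/ml and cyclopamine 2 uM, hNPCs (350 cells/well) received compound for one hour and then Zika virus at 2 FFU/cell; caspase activity was measured by Caspase-Glo 3/7 luminescence 6 h post-infection.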
# [6] = qHTS assay for measurement of the activity of small molecule inhibitors on Zika virus induced Caspase-3 activity in human astrocytoma cells (AID 1224859; active means well fitted curve in the direction sought with a large enough effect; an effect the other way counts as inactive or inconclusive;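 further: plate controls were ZIKV-infected untreated cells for no effect and uninfected cells for full effect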)
# Method in brief: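 A cell-based luminescent caspase-3/7 assay used SNB-19 cells infected with ZIKV (2 FFU/cell) for 6 h following 1 h compound pretreatment.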
# [7] = qHTS Screen of the MIPE 4.0 Collection Against Ewings Sarcoma (EW8) (AID 1259255; active means well fitted curve in the direction sought with a large enough effect; an effect the other way counts as inactive or inconclusive; further: potency means the concentration at half of the fitted maximal effect; nearly all actives have a fitted effect of over 35% in size)
# Method in brief: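 Log-phase cells in RPMI with 5% FBS attached for 4 h, then received compounds as a titration for 48 h at 37C, 5% CO2. Viability was read by CellTiter-Glo luminescence and normalized to DMSO and no-cell wells.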
# [8] = qHTS assay to identify small molecule inhibitors of chordoma cells - UCH-1 (AID 1259355; active means well fitted curve in the direction sought with a large enough effect; an effect the other way counts as inactive or inconclusive; further: on the % scale 0 is the no-effect control and ±100 the full control effect; nearly all actives have a fitted effect of over 55% in size)
# Method in brief: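 Cells (800/well) were seeded and left overnight at 37 C, 5% CO2, then treated with drugs at 15 concentrations plus a combination mix of auranofin, camptothecin, doxorubicin, rubitecan and topotecan. Viability after 48hr was read by CellTiter-Glo luminescence.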
# [9] = qHTS assay to identify small molecule inhibitors of chordoma cells - UCH-2 (AID 1259356; active means well fitted curve in the direction sought with a large enough effect; an effect the other way counts as inactive or inconclusive; further: on the % scale 0 is the no-effect control and ±100 the full control effect)
# [10] = P-glycoprotein substrates identified in KB-8-5-11 adenocarcinoma cell line, qHTS therapeutic library screen (AID 1346987; active means well fitted curve in the direction sought with a large enough effect; an effect the other way counts as inactive or inconclusive; further: potency means the concentration at half of the fitted maximal effect; nearly all actives have a fitted effect of over 65% in size)
# Method in brief: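 KB-8-5-11: colchicine-selected sub-line of KB-3-1 over-expressing P-gp; assay medium lacked colchicine. 72 h drug exposure at 37 degree C, CellTiter-Glo.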
# [11] = NS1 protein of Zika virus - qHTS assay to identify small molecule inhibitors in human HEK 293 cells (AID 1347053; active means well fitted curve in the direction sought with a large enough effect; an effect the other way counts as inactive or inconclusive;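 further: plate controls were infected untreated cells for no effect and uninfected cells for full effect; nearly all actives have a fitted effect of over 55% in size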)
# Method in brief: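 Following 20 h seeding, HEK 293 cells took compound, then 1 h later ZIKV MR766 (MOI = 0.5). Incubation ran 24 h at 37 C before TR-FRET detection of NS1; a drop in signal indicates inhibition.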
compound,measurement,setting,value
COc1cc(Nc2c(C#N)cnc3cc(OCCCN4CCN(C)CC4)c(OC)cc23)c(Cl)cc1Cl,Potency,[1],13.2 µM (active)
same,Potency,[2],23.5 µM (active)
CO[C@@H](C(=O)N1Cc2[nH]nc(NC(=O)c3ccc(N4CCN(C)CC4)cc3)c2C1)c1ccccc1,Potency,[1],0.332 µM (active)
same,Potency,[2],23.5 µM (active)
Cc1cc2c(C(C)C)c(O)c(O)c(C=O)c2c(O)c1-c1c(C)cc2c(C(C)C)c(O)c(O)c(C=O)c2c1O,Potency,[1],8.33 µM (active)
CCN(CCO)CCCC(C)Nc1ccnc2cc(Cl)ccc12 (configuration not stated),Potency,[1],inactive
same,Potency,[2],inactive
CC1=C(/C=C/C(C)=C/C=C/C(C)=C/C(=O)Nc2ccc(O)cc2)C(C)(C)CCC1,Potency,[1],1.87 µM (active)
same,Potency,[2],23.5 µM (active)
C#Cc1cccc(Nc2ncnc3cc(OCCOC)c(OCCOC)cc23)c1,Potency,[1],16.6 µM (active)
same,Potency,[2],4.69 µM (active)
C=CC(=O)Nc1cc2c(Nc3ccc(F)c(Cl)c3)ncnc2cc1OCCCN1CCOCC1,Potency,[1],18.7 µM (active)
same,Potency,[2],26.4 µM (active)
Cn1ccc2cc3c(cc21)CCN3C(=O)Nc1cccnc1,Potency,[1],inactive
same,Potency,[2],inactive
Nc1ccn([C@@H]2O[C@H](CO)[C@@H](O)C2(F)F)c(=O)n1,Potency,[1],0.0121 µM (active)
CC(=O)SC[C@@H](C)C(=O)N1CCC[C@H]1C(=O)N[C@@H](Cc1ccccc1)C(=O)O,Potency,[1],inactive
same,Potency,[2],inactive
CCCc1nc2c(C)cc(-c3nc4ccccc4n3C)cc2n1Cc1ccc(-c2ccccc2C(=O)O)cc1,Potency,[1],26.4 µM (active)
same,Potency,[2],inactive
Nc1cccc2c1CN(C1CCC(=O)NC1=O)C2=O (configuration not stated),Potency,[1],inactive
same,Potency,[2],inactive
CC(c1cc2ccccc2s1)N(O)C(N)=O (configuration not stated),Potency,[1],inactive
same,Potency,[2],inactive
Cc1ccc(-n2nc(C(C)(C)C)cc2NC(=O)Nc2ccc(OCCN3CCOCC3)c3ccccc23)cc1,Potency,[1],10.5 µM (active)
same,Potency,[2],inactive
CC[C@@]1(O)C(=O)OCc2c1cc1n(c2=O)Cc2cc3c(CN(C)C)c(O)ccc3nc2-1,Potency,[1],0.0118 µM (active)
same,Potency,[2],5.9 µM (active)
CC(C)C[C@H](NC(=O)[C@H](Cc1ccccc1)NC(=O)c1cnccn1)B(O)O,Potency,[1],0.0037 µM (active)
same,Potency,[2],0.0148 µM (active)
CS(=O)(=O)CCNCc1ccc(-c2ccc3ncnc(Nc4ccc(OCc5cccc(F)c5)c(Cl)c4)c3c2)o1,Potency,[1],20.9 µM (active)
COc1cccc2c1C(=O)c1c(O)c3c(c(O)c1C2=O)C[C@@](O)(C(=O)CO)C[C@@H]3O[C@H]1C[C@H](N)[C@H](O)[C@H](C)O1,Potency,[1],0.0118 µM (active)
same,Potency,[2],0.187 µM (active)
O=C(CCCCCCC(=O)Nc1ccccc1)NO,Potency,[1],0.0959 µM (active)
same,Potency,[2],0.481 µM (active)
Nc1ncn([C@@H]2O[C@H](CO)[C@@H](O)[C@H]2O)c(=O)n1,Potency,[1],4.18 µM (active)
same,Potency,[2],14.8 µM (active)
Cc1oncc1C(=O)Nc1ccc(C(F)(F)F)cc1,Potency,[1],20.9 µM (active)
CC(=O)O[C@@]12CO[C@@H]1C[C@H](O)[C@@]1(C)C(=O)[C@H](O)C3=C(C)[C@@H](OC(=O)[C@H](O)[C@@H](NC(=O)OC(C)(C)C)c4ccccc4)C[C@@](O)([C@@H](OC(=O)c4ccccc4)[C@H]21)C3(C)C,Potency,[1],inactive
same,Potency,[2],inactive
CN1CC(=O)N/C1=N/C(=O)Nc1cccc(Cl)c1,Potency,[1],inactive
same,Potency,[2],inactive
CS(=O)c1ccc(-c2nc(-c3ccc(F)cc3)c(-c3ccncc3)[nH]2)cc1 (configuration not stated),Potency,[1],inactive
same,Potency,[2],inactive
Cn1cnc2c(F)c(Nc3ccc(Br)cc3Cl)c(C(=O)NOCCO)cc21,Potency,[1],inactive
same,Potency,[2],inactive
CC(C)n1c(C=C[C@H](O)C[C@H](O)CC(=O)O)c(-c2ccc(F)cc2)c2ccccc21,Potency,[1],8.33 µM (active)
same,Potency,[2],9.35 µM (active)
CC1(CN2CCC(n3c(=O)[nH]c4ccccc43)CC2)OCc2ccccc2-n2cccc21 (configuration not stated),Potency,[1],26.4 µM (active)
CNC(=O)c1cc(Oc2ccc(NC(=O)Nc3ccc(Cl)c(C(F)(F)F)c3)cc2)ccn1,Potency,[1],14.8 µM (active)
same,Potency,[2],20.9 µM (active)
COc1cc2c(N3CCN(C(=O)Nc4ccc(OC(C)C)cc4)CC3)ncnc2cc1OCCCN1CCCCC1,Potency,[1],20.9 µM (active)
O=C1Nc2ccc(Cl)cc2[C@@](C#CC2CC2)(C(F)(F)F)O1,Potency,[1],42.9 µM (active)
same,Potency,[2],48.1 µM (active)
COc1ccc2nc(S(=O)Cc3ncc(C)c(OC)c3C)[nH]c2c1 (configuration not stated),Potency,[1],inactive
same,Potency,[2],inactive
CC(C)C[C@H](NC(=O)[C@H](CCc1ccccc1)NC(=O)CN1CCOCC1)C(=O)N[C@@H](Cc1ccccc1)C(=O)N[C@@H](CC(C)C)C(=O)[C@@]1(C)CO1,Potency,[1],0.0015 µM (active)
same,Potency,[2],0.0418 µM (active)
CCC(C)n1ncn(-c2ccc(N3CCN(c4ccc(OC[C@H]5CO[C@](Cn6cncn6)(c6ccc(Cl)cc6Cl)O5)cc4)CC3)cc2)c1=O (some centres not stated),Potency,[1],0.743 µM (active)
same,Potency,[2],16.6 µM (active)
Cc1nc(Nc2ncc(C(=O)Nc3c(C)cccc3Cl)s2)cc(N2CCN(CCO)CC2)n1,Potency,[1],5.9 µM (active)
same,Potency,[2],20.9 µM (active)
Cc1ccc(-c2cc(C(F)(F)F)nn2-c2ccc(S(N)(=O)=O)cc2)cc1,Potency,[1],48.1 µM (active)
same,Potency,[2],38.2 µM (active)
COc1cc([C@@H]2c3cc4c(cc3[C@H](O)[C@H]3COC(=O)[C@H]23)OCO4)cc(OC)c1OC,Potency,[1],0.0037 µM (active)
same,Potency,[2],0.0083 µM (active)
CN(C)C(=N)N=C(N)N,Potency,[1],inactive
same,Potency,[2],inactive
O=P1(NCCCl)OCCCN1CCCl (configuration not stated),"cell viability, % of control (lower = more cytotoxic)",[3],49.3%
same,viability (% of control),[4],20.1%
same,Potency,[5],inactive
same,outcome,[6],inactive
same,Potency,[7],20.9 µM (active)
same,Potency,[8],inactive
same,Potency,[9],inactive
same,Potency,[10],10.5 µM (active)
same,Potency,[11],inactive
